# Assay results: PubChem BioAssay (NCI)
# About 79,000 compounds went through this panel and 15% of them were active in at least one assay; those are over-represented in the sample as a whole. A number with no mark means an inactive call. Active and inactive are the calls of the source. Rule as the data show it: active = growth inhibition above about 70%; inactive = the rest.
# Tests used:
# [1] = NCI Yeast Anticancer Drug Screen. Data for the wt1 strain (AID 149);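 also: 0% = growth of vehicle-treated wt1 cultures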; conditions: S. cerevisiae wt1 strain (SPY 50644) growth inhibition, active compounds read high
# Method in brief: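 wt1 yeast, compound-treated; % growth inhibition vs vehicle control.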
# [2] = NCI Yeast Anticancer Drug Screen. Data for the rad50EPP+ strain (AID 151);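 also: 0% = growth of vehicle-treated control cultures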; conditions: S. cerevisiae rad50 mutant strain, active compounds read high
# Method in brief: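 In this screen, rad50EPP+ yeast were exposed to compounds. Growth inhibition was scored against vehicle-treated controls.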
# [3] = NCI Yeast Anticancer Drug Screen. Data for the mgt1 strain (AID 153); conditions: S. cerevisiae mgt1 mutant growth inhibition, active compounds read high
# Method in brief: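 mgt1 strain exposed; growth vs vehicle control recorded as inhibition.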
# [4] = NCI Yeast Anticancer Drug Screen. Data for the rad50 strain (AID 155);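 also: 0% = growth of vehicle-only cultures of the same strain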; conditions: S. cerevisiae rad50 strain growth inhibition, active compounds read high
# Method in brief: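 Genetically altered yeast (DNA repair pathway); compound treatment; growth inhibition vs vehicle ctrl.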
# [5] = NCI Yeast Anticancer Drug Screen. Data for the mec2-1 strain (AID 157); conditions: S. cerevisiae mec2-1 strain, active compounds read high
# Method in brief: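 Vehicle-treated cultures served as reference for growth inhibition of compound-exposed mec2-1 yeast.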
# [6] = NCI Yeast Anticancer Drug Screen. Data for the rad14 strain (AID 159);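 also: 0% = growth of vehicle-treated control cultures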; conditions: S. cerevisiae rad14 strain growth inhibition, active compounds read high
# Method in brief: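 Test compounds were applied to a repair-deficient yeast strain. Its growth was then compared with that of cultures given vehicle alone, and inhibition was expressed relative to those controls.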
# [7] = NCI Yeast Anticancer Drug Screen. Data for the sgs1 mgt1 strain (AID 161);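 also: 0% = growth of cultures given vehicle only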; conditions: S. cerevisiae sgs1 mgt1 strain, active compounds read high
# Method in brief: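 Mutant yeast exposed to compound; growth scored against vehicle-only wells.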
# [8] = NCI Yeast Anticancer Drug Screen. Data for the CLN2oe strain (AID 163);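 also: 0% = growth of vehicle-only control cultures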; conditions: S. cerevisiae CLN2oe strain, active compounds read high
# Method in brief: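 Inhibition relative to vehicle-treated yeast is reported. Cells: strain with genetic alteration in cell-cycle control, grown with compound.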
# [9] = NCI Yeast Anticancer Drug Screen. Data for the cln2 rad14 strain (AID 165);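 also: 0% = growth equal to vehicle treated cultures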; conditions: S. cerevisiae cln2 rad14 strain, active compounds read high
# Method in brief: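 Each compound was tested on cln2 rad14 yeast. Inhibition of growth was calculated against vehicle-exposed controls.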
# [10] = NCI Yeast Anticancer Drug Screen. Data for the bub3 strain (AID 167); conditions: S. cerevisiae bub3 mutant strain, active compounds read high
# Method in brief: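 Yeast carrying a defined mutation is treated with each compound, and growth is compared with that of vehicle-exposed cells to give inhibition.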
# [11] = NCI Yeast Anticancer Drug Screen. Data for the wt2 strain (AID 169);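 also: 0% = growth of vehicle-treated yeast cultures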; conditions: S. cerevisiae wt2 strain growth inhibition, active compounds read high
# Method in brief: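 Inhibition of yeast growth was determined after compound treatment, normalised to controls receiving only vehicle.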
# [12] = NCI Yeast Anticancer Drug Screen. Data for the mlh1 strain (AID 171);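 also: 0% = growth of vehicle-treated control cultures of the same strain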; conditions: S. cerevisiae mlh1 strain growth inhibition, active compounds read high
# Method in brief: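 Vehicle-normalised growth inhibition of a repair- or checkpoint-altered yeast strain following compound treatment.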
# [13] = NCI Yeast Anticancer Drug Screen. Data for the sgs1 strain (AID 173);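 also: 0% = growth of vehicle-only control cultures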; conditions: S. cerevisiae sgs1 mutant, active compounds read high
# Method in brief: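 Screen format: yeast with repair or checkpoint alterations, compound exposure, growth read relative to vehicle.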
# [14] = NCI Yeast Anticancer Drug Screen. Data for the mlh1 rad18 strain (AID 175); conditions: S. cerevisiae mlh1 rad18 strain growth inhibition, active compounds read high
# Method in brief: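 Vehicle-treated cultures served as the reference for growth inhibition in a yeast strain carrying DNA damage repair alterations exposed to each compound.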
# [15] = NCI Yeast Anticancer Drug Screen. Data for the rad18 strain (AID 177); conditions: S. cerevisiae rad18 mutant growth inhibition, active compounds read high
# Method in brief: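 Test articles were incubated with altered yeast defective in DNA damage repair. Results are given as inhibition of growth versus vehicle.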
# [16] = at 5.0 µM (retest, dose inferred, filed as 0.5)
# [17] = at 50.0 µM (retest, dose inferred, filed as 5.0)
compound,measurement,setting,value
COc1cc(C2c3cc4c(cc3[C@@H](Nc3ccc(N)cc3)C3COC(=O)[C@H]23)OCO4)cc(OC)c1O (stereo partly drawn),growth inhibition,[1]; at 1.2 µM,-35%
same,growth inhibition,[1]; at 3.7 µM,64%
same,growth inhibition,[1]; at 11.0 µM,95% (active)
same,growth inhibition,[1]; at 33.0 µM,94% (active)
same,growth inhibition,[1]; at 100.0 µM,88% (active)
same,growth inhibition,[2]; at 1.2 µM,-2%
same,growth inhibition,[2]; at 3.7 µM,12%
same,growth inhibition,[2]; at 11.0 µM,63%
same,growth inhibition,[2]; at 33.0 µM,85% (active)
same,growth inhibition,[2]; at 100.0 µM,89% (active)
same,growth inhibition,[3]; at 1.2 µM,-16%
same,growth inhibition,[3]; at 3.7 µM,66%
same,growth inhibition,[3]; at 11.0 µM,94% (active)
same,growth inhibition,[3]; at 33.0 µM,95% (active)
same,growth inhibition,[3]; at 100.0 µM,90% (active)
same,growth inhibition,[4]; at 1.2 µM,91% (active)
same,growth inhibition,[4]; at 3.7 µM,95% (active)
same,growth inhibition,[4]; [16],92% (active)
same,growth inhibition,[4]; at 11.0 µM,95% (active)
same,growth inhibition,[4]; at 33.0 µM,94% (active)
same,growth inhibition,[4]; [17],95% (active)
same,growth inhibition,[4]; at 50.0 µM,82.8% (active)
same,growth inhibition,[4]; at 100.0 µM,88% (active)
same,growth inhibition,[5]; at 1.2 µM,14%
same,growth inhibition,[5]; at 3.7 µM,89% (active)
same,growth inhibition,[5]; [16],70% (active)
same,growth inhibition,[5]; at 11.0 µM,95% (active)
same,growth inhibition,[5]; at 33.0 µM,93% (active)
same,growth inhibition,[5]; [17],96% (active)
same,growth inhibition,[5]; at 50.0 µM,90% (active)
same,growth inhibition,[5]; at 100.0 µM,88% (active)
same,growth inhibition,[6]; at 1.2 µM,2%
same,growth inhibition,[6]; at 3.7 µM,71% (active)
same,growth inhibition,[6]; at 11.0 µM,95% (active)
same,growth inhibition,[6]; at 33.0 µM,37%
same,growth inhibition,[6]; at 100.0 µM,92% (active)
same,growth inhibition,[7]; [16],18%
same,growth inhibition,[7]; [17],94% (active)
same,growth inhibition,[7]; at 50.0 µM,85.3% (active)
same,growth inhibition,[8]; at 1.2 µM,0%
same,growth inhibition,[8]; at 3.7 µM,62%
same,growth inhibition,[8]; at 11.0 µM,92% (active)
same,growth inhibition,[8]; at 33.0 µM,41%
same,growth inhibition,[8]; at 100.0 µM,88% (active)
same,growth inhibition,[9]; [16],20%
same,growth inhibition,[9]; [17],90% (active)
same,growth inhibition,[9]; at 50.0 µM,85.9% (active)
same,growth inhibition,[10]; at 1.2 µM,-33%
same,growth inhibition,[10]; at 3.7 µM,55%
same,growth inhibition,[10]; [16],22%
same,growth inhibition,[10]; at 11.0 µM,92% (active)
same,growth inhibition,[10]; at 33.0 µM,85% (active)
same,growth inhibition,[10]; [17],93% (active)
same,growth inhibition,[10]; at 50.0 µM,84.8% (active)
same,growth inhibition,[10]; at 100.0 µM,85% (active)
same,growth inhibition,[11]; at 1.2 µM,-1%
same,growth inhibition,[11]; at 3.7 µM,42%
same,growth inhibition,[11]; at 11.0 µM,92% (active)
same,growth inhibition,[11]; at 33.0 µM,94% (active)
same,growth inhibition,[11]; at 100.0 µM,93% (active)
same,growth inhibition,[12]; at 1.2 µM,-4%
same,growth inhibition,[12]; at 3.7 µM,74% (active)
same,growth inhibition,[12]; at 11.0 µM,93% (active)
same,growth inhibition,[12]; at 33.0 µM,93% (active)
same,growth inhibition,[12]; at 100.0 µM,90% (active)
same,growth inhibition,[13]; at 1.2 µM,16%
same,growth inhibition,[13]; at 3.7 µM,77% (active)
same,growth inhibition,[13]; at 11.0 µM,92% (active)
same,growth inhibition,[13]; at 33.0 µM,94% (active)
same,growth inhibition,[13]; at 100.0 µM,88% (active)
same,growth inhibition,[14]; [16],70% (active)
same,growth inhibition,[14]; [17],94% (active)
same,growth inhibition,[14]; at 50.0 µM,85.9% (active)
same,growth inhibition,[15]; at 1.2 µM,-11%
same,growth inhibition,[15]; at 3.7 µM,72% (active)
same,growth inhibition,[15]; at 11.0 µM,93% (active)
same,growth inhibition,[15]; at 33.0 µM,93% (active)
same,growth inhibition,[15]; at 100.0 µM,85% (active)
